The target in the assay is Muscarinic acetylcholine receptor M1 (Homo sapiens) (UniProt P11229). The assay is described as follows: human M1 receptor potentiation, selectivity assay for M5 PAM project, CHO cells (AID 651923).

Calls of active or inactive are those of the source. The rule behind the calls is not given here.

Muscarinic acetylcholine receptor M1 (Homo sapiens), sequence (P11229 whole entry, looked up): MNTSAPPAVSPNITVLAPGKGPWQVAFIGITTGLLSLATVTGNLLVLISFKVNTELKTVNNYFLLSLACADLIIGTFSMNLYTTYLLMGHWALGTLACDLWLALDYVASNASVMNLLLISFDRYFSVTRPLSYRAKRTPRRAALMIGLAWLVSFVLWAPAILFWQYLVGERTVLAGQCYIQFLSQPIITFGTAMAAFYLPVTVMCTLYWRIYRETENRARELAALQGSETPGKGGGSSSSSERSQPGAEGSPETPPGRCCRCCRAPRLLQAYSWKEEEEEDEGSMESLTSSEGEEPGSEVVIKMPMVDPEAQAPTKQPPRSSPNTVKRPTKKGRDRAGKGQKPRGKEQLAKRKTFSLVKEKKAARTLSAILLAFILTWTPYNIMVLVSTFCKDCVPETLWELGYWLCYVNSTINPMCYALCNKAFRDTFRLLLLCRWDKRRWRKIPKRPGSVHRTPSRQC

Regarding `O=C1C(=O)N(CCOc2ccccc2)c2ccc(OC(F)(F)F)cc21`, the result was inactive.
